Data from PubChem BioAssay (NCI).
This is part of a sample that, as a whole, favours compounds with a hit. Of some 83,000 tested, about 20% had one in any assay.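 Each cell line was grown in a 96-well plate and treated with one concentration of compound for 48 hours. Values below 10 were considered active.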 Values without a mark were called inactive. Calls of active or inactive are those of the source.

What was measured:
Assay in all cases: NCI-60 one-dose screen, 48 h (100 = growth as untreated, 0 = no growth, -100 = all killed)
Details in all cases: 10 µM
SR leukemia = test system: SR leukemia
RPMI-8226 leukemia = test system: RPMI-8226 leukemia
OVCAR-8 ovarian = test system: OVCAR-8 ovarian
OVCAR-5 ovarian = test system: OVCAR-5 ovarian
OVCAR-4 ovarian = test system: OVCAR-4 ovarian
SK-OV-3 ovarian = test system: SK-OV-3 ovarian
IGROV1 ovarian = test system: IGROV1 ovarian
OVCAR-3 ovarian = test system: OVCAR-3 ovarian
HS 578T breast = test system: HS 578T breast
NCI/ADR-RES ovarian = test system: NCI/ADR-RES ovarian
T-47D breast = test system: T-47D breast
BT-549 breast = test system: BT-549 breast
MDA-MB-435 melanoma = test system: MDA-MB-435 melanoma
SW-620 colon = test system: SW-620 colon
MCF7 breast = test system: MCF7 breast
HCT-116 colon = test system: HCT-116 colon
HCC-2998 colon = test system: HCC-2998 colon
KM12 colon = test system: KM12 colon

Structure (SMILES)	growth (SR leukemia)	growth (RPMI-8226 leukemia)	growth (OVCAR-8 ovarian)	growth (OVCAR-5 ovarian)	growth (OVCAR-4 ovarian)	growth (SK-OV-3 ovarian)	growth (IGROV1 ovarian)	growth (OVCAR-3 ovarian)	growth (HS 578T breast)	growth (NCI/ADR-RES ovarian)	growth (T-47D breast)	growth (BT-549 breast)	growth (MDA-MB-435 melanoma)	growth (SW-620 colon)	growth (MCF7 breast)	growth (HCT-116 colon)	growth (HCC-2998 colon)	growth (KM12 colon)
COc1ccccc1NC1=C(N2CCCCC2)C(=O)c2ccccc2C1=O	76.3%	40.2%	84.7%	96.2%	69.7%	102%	100%	87%	93.3%	87.3%	77.4%	94.2%	93.2%	93.4%	74.8%	78.1%	91.7%	–
Cc1cc(/C=C2\SC(=Nc3ccccc3)N(C3CCCC3)C2=O)c(C)n1-c1ccc(Cl)cc1	-36.8% (active)	-43.3% (active)	-38% (active)	-24.9% (active)	-35.3% (active)	-90.5% (active)	-48.6% (active)	-85.1% (active)	-12.8% (active)	0.0476% (active)	-49.3% (active)	-57.6% (active)	-82.4% (active)	-61.6% (active)	-56.5% (active)	-50.5% (active)	-83.8% (active)	–
O=C(O)CN1C(=O)C=CC1=O	109%	106%	108%	101%	115%	105%	100%	104%	107%	111%	101%	114%	106%	107%	102%	107%	107%	102%
CNCCCNCCCN1C(=O)c2ccc3c4c(ccc(c24)C1=O)C(=O)N(CCCNCc1ccccc1OC)C3=O	-0.146% (active)	-16.2% (active)	-31.9% (active)	5.23% (active)	-91.5% (active)	36.8%	-40.7% (active)	-17.6% (active)	4.28% (active)	63%	-30.3% (active)	78.1%	-58.6% (active)	-19% (active)	-51.7% (active)	-8.97% (active)	-9.5% (active)	-16.9% (active)
COc1ccc(OC)c([N+](=O)[O-])c1C=O	37.2%	75.1%	97.8%	107%	105%	101%	101%	101%	89.6%	113%	56.5%	117%	101%	65.1%	38.2%	50.7%	110%	95.8%
COc1ccc(C2=NNC(c3sc(Cl)nc3Cl)C2)cc1 (configuration not stated)	2.77% (active)	81%	70.3%	123%	80.5%	90%	63.3%	61.9%	114%	105%	27.9%	53.3%	80%	29.1%	40.8%	28%	72.1%	79.5%
CC1=CSC2=NC(c3ccc(Cl)c(Cl)c3)=CC(c3ccc(Cl)cc3)N12 (configuration not stated)	0.606% (active)	82.3%	29.1%	91.8%	62.5%	-19.9% (active)	-52% (active)	18%	-1.12% (active)	92.9%	21.3%	7.99% (active)	10.4%	26.4%	54.3%	3.71% (active)	100%	56.8%
Cc1ccc(NC(=O)/C=N/O)cc1C	87%	96.6%	98.6%	96.9%	85.2%	81.3%	117%	87%	95.7%	112%	76.4%	91.6%	96.5%	100%	61.5%	98.1%	116%	104%
CC(C)/C(=N/O)c1ccccc1	107%	111%	110%	103%	111%	122%	118%	130%	118%	107%	114%	111%	107%	114%	107%	109%	106%	117%
O=C1c2cc(Cl)ccc2-c2c(O)cc(Cl)cc21	39.3%	46.6%	58.4%	101%	66.4%	94.8%	74.4%	80%	81.5%	3.18% (active)	63.9%	100%	106%	82.7%	77%	22.2%	105%	61%
COc1cc(-c2c(C#N)c(N)n3c(nc4ccccc43)c2C#N)cc(Br)c1OC	-1.43% (active)	35.8%	36.4%	68.9%	-2.8% (active)	49.3%	83.5%	-36.6% (active)	19.7%	78.1%	65.8%	65.1%	62.8%	41.4%	24.6%	18.8%	89.5%	21.1%
CNC(=S)Sc1ccc([N+](=O)[O-])cc1[N+](=O)[O-]	17.3%	13.7%	81.3%	93.7%	77.1%	80.2%	104%	36.3%	88.2%	92.5%	32.2%	20.5%	29.5%	36.8%	31.5%	27.7%	75.1%	13.4%
O=C1/C(=C/c2ccc(O)cc2)CSc2ccc(Cl)cc21	62.7%	98.2%	89.8%	95.2%	94.9%	105%	16.7%	90.4%	71.1%	82.2%	64.8%	81.9%	71.1%	27.9%	20.5%	31.2%	94.4%	35.1%
COc1ccc(/C=C2\CCC3C(CCCC34OCCO4)C2=O)cc1 (configuration not stated)	35.5%	81.2%	97.2%	91.7%	100%	97.1%	83%	75%	106%	75.8%	75.4%	88.4%	29.9%	75.6%	70.6%	92.4%	92.4%	67.7%
CCCCCCCCCCCCCCCCCBr	92.7%	102%	106%	100%	111%	100%	103%	114%	91.9%	104%	95.6%	112%	99.6%	107%	101%	105%	96.2%	113%
O=C(N/N=c1/ccoc2cccnc12)N1CCN(c2ncccn2)CC1	20.6%	30.6%	25.3%	50%	18.3%	15.4%	31.4%	30.6%	51.4%	10.1%	9.29% (active)	47.9%	34.9%	33.1%	11.2%	16%	26.1%	24.7%
O=C(COCc1c(-c2ccccc2)no[n+]1[O-])Nc1nc(-c2ccc(Cl)cc2)cs1	98.2%	109%	101%	109%	111%	95.1%	112%	102%	99.6%	101%	103%	102%	111%	101%	96.3%	104%	104%	101%
COC(=O)c1ccc(Cn2ccc(=O)[nH]c2=O)cc1	94.1%	106%	115%	104%	109%	116%	114%	130%	121%	110%	107%	113%	105%	110%	99.2%	104%	106%	103%
